D2 PAM-1 = HTS Assay for Positive Allosteric Modulators of the Human D2 Dopamine Receptor: Primary Screen for Potentiators; D(2) dopamine receptor (Homo sapiens), P14416; HEK293 T-REx D2, calcium flux, EC20 dopamine potentiation; potentiation, % at 10 µM; 340,000 compounds, 0.34% hits; AID 485347, 2010;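 active means potentiation over 3 SD above the plate norm, cut at about 30% in these data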; further: 0% is about no effect
Target sequence (P14416 whole entry, looked up): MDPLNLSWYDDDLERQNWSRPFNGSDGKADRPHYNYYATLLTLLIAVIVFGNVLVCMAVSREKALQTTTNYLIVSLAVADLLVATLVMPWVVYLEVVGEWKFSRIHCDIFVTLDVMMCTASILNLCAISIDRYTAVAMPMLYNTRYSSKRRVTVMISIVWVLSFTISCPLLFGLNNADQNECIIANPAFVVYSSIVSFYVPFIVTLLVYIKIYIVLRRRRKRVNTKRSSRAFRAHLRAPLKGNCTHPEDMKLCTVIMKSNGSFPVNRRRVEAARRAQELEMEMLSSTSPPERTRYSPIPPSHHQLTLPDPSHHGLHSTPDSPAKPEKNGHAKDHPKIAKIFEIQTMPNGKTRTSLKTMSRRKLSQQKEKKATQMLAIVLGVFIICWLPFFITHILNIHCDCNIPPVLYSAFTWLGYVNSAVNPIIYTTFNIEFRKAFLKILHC
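Primary screen. Calcium kinetics in induced HEK293 T-REx D2 cells: compound pre-addition 180 s, EC20 dopamine, 180 s more.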
D2 antag = HTS Assay for Allosteric Antagonists of the Human D2 Dopamine Receptor: Primary Screen for Antagonists; HEK293 TREx D2 cells, calcium flux, dopamine EC80; inhibition, % at 10 µM; D(2) dopamine receptor (Homo sapiens), P14416; 340,000 compounds, 2% hits; AID 485344, 2010; in the data active means inhibition above about 30%; inactive means below that, where a call was filed; further: 0% is about no effect
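Read-out: kinetic calcium fluorescence (1 cycle/s) in inducible HEK293 T-REx D2 cells after an EC80 dopamine addition that followed 180 s compound preincubation. Loss of the dopamine response indicates antagonism.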
D2 ag-1 = HTS Assay for Allosteric Agonists of the Human D2 Dopamine Receptor: Primary Screen for Agonists; D(2) dopamine receptor (Homo sapiens), P14416; HEK293 T-REx D2 cells, calcium flux agonist mode; activation, % at 2 µM; 340,000 compounds, 0.53% hits;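 active means activation over 3 SD above normal in the single-dose calcium agonist read, cut at about 30% in these data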; further: 0% is about no effect
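Tetracycline-induced HEK293 T-REx cells with force-coupled D2 receptor, plated overnight at 30 C, loaded with no-wash calcium dye. After a 10 s baseline, compound was pin-added and calcium flux read kinetically for 180 s; calcium rises flagged agonists.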
D2 ag-2 = Beta-Arrestin HTS for Positive Allosteric Modulators of the Human D2 Dopamine Receptor: Agonists; D(2) dopamine receptor (Homo sapiens), P14416; DiscoveRx PathHunter D2 beta-arrestin, luminescence, 90 min; 100% = 57 uM dopamine signal; activation, % (concentration not given with the values); 360,000 compounds, 0.084% hits; AID 624465, 2012; in the data active means activation above about 40%; inconclusive means between about 15% and that limit
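Agonist mode: compounds alone added to overnight-plated D2 PathHunter cells for 90 min at 37 C, with 57 uM final dopamine (EC100) defining full response. Beta-arrestin recruitment detected by chemiluminescent reagent, read after 1 h at ambient temperature.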
D2 PAM-2 = Beta-Arrestin HTS for Positive Allosteric Modulators of the Human D2 Dopamine Receptor: Potentiators; AID 624464, 2012; DiscoveRx D2 beta-arrestin cells, luminescence, 90 min; 100% = 57 uM dopamine signal; potentiation, % (test concentration not listed); D(2) dopamine receptor (Homo sapiens), P14416; 360,000 compounds, 0.23% hits; in the data active means potentiation above about 50%; inconclusive means mostly about 30% to 49%
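D2 cells co-treated with compound plus 50 nM dopamine (EC20) for 90 min at 37 deg C to detect potentiation. Beta-arrestin recruitment was read as enzyme-fragment luminescence after 1 h at ambient temperature. Full response was set by 57 uM dopamine.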
Starred values were filed as active, the others as inactive; ! = not confirmed by another sample. Only some compounds are listed: those with a hit (about 2.4% of all), similar ones and a draw of the others.

What do the screens show for `O=C(NCc1nc(-c2ccc(Cl)cc2)no1)c1ccco1`?
D2 PAM-1: 12; D2 antag: 34*; D2 ag-1: 0; D2 ag-2: 0; D2 PAM-2: -1

Results for CCOCCC(=O)Nc1ncc(S(=O)(=O)c2ccc([N+](=O)[O-])cc2)s1 ?
D2 ag-2: inconclusive; D2 PAM-2: -2

What do the screens show for `CCCN1CCN(CCCNC(=O)c2cc3c(=O)oc4ccc(C)cc4c3s2)CC1`?
D2 PAM-1: 34*; D2 antag: 5; D2 ag-1: 0; D2 ag-2: -2; D2 PAM-2: -11

How did COc1ccccc1N1CCN(C2CCCC(C)C2)CC1 (stereo not given) do in these assays?
D2 PAM-1: -22; D2 antag: 34*; D2 ag-1: 0; D2 ag-2: -2; D2 PAM-2: -23

How did O=C(Nc1ccccc1N1CCN(c2ccccc2)CC1)C12CC3CC(CC(C3)C1)C2 do in these assays?
D2 PAM-1: 32*; D2 antag: 1; D2 ag-1: 0; D2 ag-2: 1; D2 PAM-2: 7

Results for CCCCCCn1c(COc2ccccc2F)nnc1SCC(=O)c1c(N)n(C)c(=O)n(C)c1=O ?
D2 PAM-1: 32*; D2 antag: -7; D2 ag-1: -1

How did COc1ccc(Cn2c(SCC(=O)N3CCN(c4ccc(F)cc4)CC3)nc3ccccc32)cc1 do in these assays?
D2 PAM-1: -1; D2 ag-1: 0

How did COc1cc(C(C)=O)ccc1OCCCN1CCC(Cc2ccccc2)CC1 do in these assays?
D2 PAM-1: 7; D2 antag: 35*; D2 ag-1: -2; D2 ag-2: -2; D2 PAM-2: -11

What do the screens show for `COc1ccc(CCN2C(=O)CC(N3CCN(S(=O)(=O)c4ccccc4)CC3)C2=O)cc1` (stereo not given)?
D2 PAM-1: 31*; D2 antag: 8; D2 ag-1: 0; D2 ag-2: 0; D2 PAM-2: -26

How did Cc1nc2ccc(C(=O)Nc3cccc(OCC(=O)N(C)C)c3)cn2c1N(C)CC1CCCCC1 do in these assays?
D2 ag-2: 5; D2 PAM-2: 1

What do the screens show for `COc1cccc(-n2cc(C(=O)NCc3ccccc3OC)c3ccccc3c2=O)c1`?
D2 PAM-1: -1; D2 ag-1: 1

Results for CC(C)(C)OC(=O)NC1CC2CCCC(C1)N2Cc1ccccc1 (stereo not given) ?
D2 PAM-1: -33; D2 antag: 60*; D2 ag-1: 1; D2 ag-2: -4; D2 PAM-2: -43

How did CCN1CCN(c2ncnc3scc(-c4ccc(C)c(C)c4)c23)CC1 do in these assays?
D2 PAM-1: -1; D2 antag: 8; D2 ag-1: 9; D2 ag-2: 13; D2 PAM-2: -1

Results for Cc1ccc(S(=O)(=O)N2CCN(C(=O)CN3CCc4ccccc4C3)CC2)cc1 ?
D2 PAM-1: -18; D2 antag: 3; D2 ag-1: 15; D2 ag-2: 2; D2 PAM-2: -12

How did O=C(C(=O)c1cccnc1)c1cccnc1 do in these assays?
D2 PAM-1: -6; D2 ag-2: -8; D2 PAM-2: -24

Results for Cc1sc(NC(=O)c2ccco2)c(CN2CCCCC2)c1C ?
D2 PAM-1: -1; D2 antag: 3; D2 ag-1: 0; D2 ag-2: -3; D2 PAM-2: -14

What do the screens show for `COc1ccc(NC(=O)CN(C)C(=O)CN2C(=O)c3ccc([N+](=O)[O-])cc3C2=O)cc1`?
D2 PAM-1: -5; D2 antag: 0; D2 ag-1: 1; D2 ag-2: 11; D2 PAM-2: 66*

How did CCN(C(=O)CCS(=O)(=O)c1ccc2c(c1)CCN2C(C)=O)c1cccc(C(F)(F)F)c1 do in these assays?
D2 PAM-1: -3; D2 ag-1: -1

Results for CCCCNC(=O)NCC(=O)Nc1ccc(F)c(F)c1 ?
D2 PAM-1: -4; D2 antag: 40*; D2 ag-1: 0; D2 ag-2: 0; D2 PAM-2: -4

Results for NC(=Nc1ccccc1)Nc1ccccc1 ?
D2 PAM-1: -17; D2 antag: 56*; D2 ag-1: 79*; D2 ag-2: 9; D2 PAM-2: -6

Results for Cc1ccc(NC(=S)NC2CCN(Cc3ccccc3)CC2)cc1 ?
D2 PAM-1: -17; D2 antag: 84*; D2 ag-1: 0; D2 ag-2: -2; D2 PAM-2: -34

Results for CCC(C)NCCOc1cccc(Br)c1 (stereo not given) ?
D2 PAM-1: -17; D2 antag: 45*; D2 ag-1: -1; D2 ag-2: 1; D2 PAM-2: -34

Results for Cc1cccc(Nc2ncc(NC(=O)c3cccc(F)c3)c(Nc3cccc(C)c3)n2)c1 ?
D2 PAM-1: -1; D2 ag-1: 1

Results for Cc1nc(N2CCOCC2)c(C#N)c2c1COC(C)(C)C2 ?
D2 PAM-1: 33*; D2 antag: -6; D2 ag-1: 0; D2 ag-2: -4; D2 PAM-2: 2

What do the screens show for `CC(C)CNC(=O)COC(=O)c1ccc([N+](=O)[O-])cc1Cl`?
D2 PAM-1: 0; D2 antag: -6; D2 ag-1: -1; D2 ag-2: 3; D2 PAM-2: 57*

Results for O=c1cc(C(F)(F)F)oc2c1ccc1ccccc12 ?
D2 PAM-1: 4; D2 antag: 34*; D2 ag-1: 3; D2 ag-2: -1; D2 PAM-2: -5

Results for O=C(Cn1c(=O)n(-c2ccc(F)cc2)c(=O)c2sc3ccccc3c21)N1CCCC1 ?
D2 PAM-1: 1

What do the screens show for `CCN(CC)C(=O)CSc1nnc(-c2ccc(S(=O)(=O)N3CCOCC3)cc2)n1C`?
D2 PAM-1: -2; D2 antag: 20; D2 ag-1: 0; D2 ag-2: -1; D2 PAM-2: -3

Results for CCCN1C2CCCC1CC(NC(=O)c1ccccc1)C2 (stereo not given) ?
D2 PAM-1: -8; D2 antag: 30*; D2 ag-1: 3; D2 ag-2: 0; D2 PAM-2: -22

Results for COc1ccc(CCC(=O)NNC(=O)Nc2cc(Cl)ccc2C)cc1 ?
D2 PAM-1: -1; D2 antag: 33*; D2 ag-1: 0; D2 ag-2: -8; D2 PAM-2: -12
